From PubChem BioAssay
Calls of active or inactive are those of the source.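 The calls were made as follows: active = visual image review flags a hit and inhibition of aggregation exceeds 20%; inconclusive = visual hit but inhibition at or below 20%; inactive = no hit on visual image review.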

Experiment: inhibitors of mutant huntingtin aggregation, primary screen, imaging, exon1htt(103Q)mCFP cells, high-content imaging (AID 483);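 also: compound exposure lasted 3 days before fixation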;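 as to nuclei count: percent of the per-plate median nuclei count of sample wells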
Details: exon1htt(103Q)mCFP cell line, aggregate imaging, at 2 µM; inhibition of aggregation: stronger effect = higher value; nuclei count: measured here: cell count, toxicity

SMILES | nuclei count [%] | inhibition of aggregation
COc1ccc(C)cc1NC(=O)CN1CCN(S(=O)(=O)c2ccc(Cl)cc2)CC1 | 104 | 4.2% (inactive)
COc1cccc(C(=O)Nc2c(C(N)=O)oc3ccccc23)c1 | 89.2 | 28.5% (inactive)
O=C(CC(Cc1ccccc1)C(=O)O)NCCc1ccc2c(c1)OCO2 (stereo not given) | 107 | -0.6% (inactive)
CC(=O)c1cccc(NC(=O)CCNS(=O)(=O)c2cccc3nsnc23)c1 | 104 | -17.6% (inactive)
COc1ccc(-n2c(=O)cc(N3CCN(Cc4ccccc4)CC3)[nH]c2=O)cc1 | 119 | -0.4% (inactive)
Cc1cc(N2C(=O)C(O)=C(C(=O)c3ccc(C)o3)C2c2cccs2)no1 (stereo not given) | 75.8 | 13.3% (inactive)
COC(=O)C1=C(C)NC(C)=C(C(=O)OC)C1C(=O)OC1CCCCC1=O (stereo not given) | 87.8 | 32.7% (inactive)
O=C(Cc1cccs1)Nc1ccccc1NC(=O)Cc1cccs1 | 82.6 | 16.2% (inactive)
CCOC(=O)c1cc2c(=O)n3ccccc3nc2n(CCCOC)c1=NC(=O)C(C)(C)C | 86.8 | 39.3% (active)
CCOC(=O)c1cc(-c2ccco2)nc2c1c(C)nn2CCC#N | 103 | -3.4% (inactive)
Cc1cc(C)c(C#N)c(SCC(=O)Nc2ccc(S(=O)(=O)Nc3onc(C)c3C)cc2)n1 | 103 | 3.9% (inactive)
O=c1c2nnn(Cc3ccc(Cl)cc3)c2ncn1Cc1ccc(F)cc1 | 130 | -10.3% (inactive)
Cc1ccc2c(c1)CCCN2C(=O)C1CCCO1 (stereo not given) | 95 | 7.6% (inactive)
CC1(C)NC(=O)N(CC(O)COc2ccc(-c3ccccc3)cc2)C1=O (stereo not given) | 89.9 | 4.5% (inactive)
CS(=O)(=O)NCc1nnc(SCC(=O)NC2CCCCC2)n1-c1ccc(F)cc1 | 111 | -0.9% (inactive)
O=C(NCC1CCCO1)c1cccc(N2C(=O)C3C4C=CC(C4)C3C2=O)c1 (stereo not given) | 101 | 0% (inactive)
CC(=O)Nc1cccc(NC(=O)C2CCCN2C(=O)Nc2ccc(C)cc2)c1 (stereo not given) | 89.4 | 0.5% (inactive)
COc1cccc(CN=CC2=C(O)CC(C)(C)CC2=O)c1OC | 99.6 | -1.8% (inactive)
COC(=O)Cn1c(CN2CCOCC2)nc2c1c(=O)n(C)c(=O)n2C | 95.4 | 6.2% (inactive)
O=C(O)c1[nH]c2ccc(Cl)cc2c1CC(=O)N1CCN(C(=O)c2ccco2)CC1 | 99.6 | -8.5% (inactive)

SMILES | nuclei count [%] | inhibition of aggregation
CC1CCN(c2oc(-c3cccc4ccccc34)nc2C#N)CC1 | 102 | 1.2% (inactive)
Cc1ccc(S(=O)(=O)N2CCN(C(=O)CSC3CCCC3)CC2)c(C)c1 | 93.6 | -0.7% (inactive)
CCOC(=O)c1sc2nc(SCC#N)n(CCCN3CCCC3=O)c(=O)c2c1C | 89.9 | -11.9% (inactive)
COc1cc(C(Nc2ccc3c(c2)OCO3)C(=O)NC2CCCCC2)cc(OC)c1OC (stereo not given) | 88.5 | 12.3% (inactive)
Cc1cc2c(cc(C(=O)OCC(=O)NCc3cccs3)n2C(C)C)o1 | 106 | 7.7% (inactive)
O=C(CSc1nc2ccccc2nc1SCC(=O)N1CCOCC1)N1CCOCC1 | 93.3 | 11.3% (inactive)
Cc1onc(-c2ccccc2Cl)c1C(=O)Nc1cnn(Cc2ccccc2)c1 | 121 | -4% (inactive)
CC(NC(=O)c1ccco1)c1ccc2c(c1)OCCO2 (stereo not given) | 89.2 | 10% (inactive)
Cc1nc2ccccc2n1CCC(=O)Nc1cccc(F)c1 | 100 | 0.2% (inactive)
O=C(NC1CCCCCC1)C1CCCN(S(=O)(=O)c2cccs2)C1 (stereo not given) | 109 | -1% (inactive)
COc1ccc(CC(=O)OCn2nnc3ccccc3c2=O)cc1 | 120 | -25.9% (inactive)
CCCNC(=O)Nc1ccccc1C(=O)Nc1ccc(OC)cc1 | 104 | -15.5% (inactive)
CCSc1nnc(N2C(=O)CC(c3ccsc3)C3=C2CC(C)(C)CC3=O)s1 (stereo not given) | 109 | 4.8% (inactive)
COc1ccccc1-n1c(SCC(=O)Nc2ccc3c(c2)OCO3)nc2c(c1=O)SCC2 | 94.7 | -2.1% (inactive)
COc1ccc(S(=O)(=O)Cc2ccc(C(=O)N3CCOCC3)o2)cc1 | 93 | -10.7% (inactive)
Cc1ccc(S(=O)(=O)NCCSc2nnnn2-c2ccc(C(N)=O)cc2)cc1 | 115 | 2.1% (inactive)
O=C(c1cccc(C(=O)N2CCN(c3ccc(F)cc3)CC2)c1)N1CCN(c2ccc(F)cc2)CC1 | 68.1 | -21.7% (inactive)
CCOCCCNC(=O)c1cc2sc(Cl)cc2n1CC | 89.7 | -1.1% (inactive)
CCOc1ccc(NC(=O)CN2CCN(CC(=O)c3ccc(OCC)cc3)CC2)cc1 | 110 | -16% (inactive)
CC1CCCC(N2CCN(C(=O)c3ccc(F)cc3)CC2)C1 (stereo not given) | 106 | -15.5% (inactive)
